Measured values as given in PubChem BioAssay (NCI).
Where “and” joins values, the source holds several entries; their conditions need not be identical. Equal entries are not always repeated. About 83,000 compounds went through this panel and 20% of them were active in at least one assay; those are over-represented in the sample as a whole.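 48-hour exposure, single concentration, 96-well plates; percent growth endpoint where 0 means no net growth. Active: below 10.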 Unmarked numbers belong to inactive results. Calls of active or inactive are those of the source.

These molecules were tested on MDA-MB-468 breast (assay: NCI-60 one-dose screen, 48 h (100 = growth as untreated, 0 = no growth, -100 = all killed)). Details: 10 µM unless noted.

SMILES | growth
O=c1oc2ccc(-c3ccc(F)cc3F)cc2c(=O)n1-c1ccc(F)c(F)c1 | -10.8% (active)
O=c1c2c([nH]c3ccccc13)CCCC2 | 88.2% and 14.6%
O=C(CSc1nc2ccccc2c(=O)n1-c1ccc(Cl)c(Cl)c1)Nc1ccc(S(=O)(=O)Nc2ccc(Cl)nn2)cc1 | 116%
O=c1[nH]ncc(Br)c1Br | -15.7% (active)
COc1cnc2c(c1)C(=O)c1c-2n(CCCNC(C)C)c(=O)c2cc(Cl)ccc12 | 17.7%
